# Activity calls are given as the source filed them. Unless noted, no rule for the calls is given here.
# Columns and labels:
# [1] = test system: Wnt5a (protein binding on small-molecule microarray); test: Wnt5a binders on small-molecule microarray, primary screen, biophysical, 635/667 nm fluorescence (AID 1142); details: 635 nm fluorescence, higher = more signal;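 also: fluorescence read at 667 nm with signal to noise per printed feature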
# [2] = cell viability in Huh7 cells, primary screen, cytotoxicity control for HCV replication inhibitor project, CellTiter-Glo luminescence, basal, 48 h (AID 1143); details: Huh7 HCV replicon, higher = more signal, called active from +8 up or from −8 down;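 also: Huh7 hepatoma cells carrying a hepatitis C replication reporter with no stimulus; test concentration not given here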
# [3] = P. aeruginosa biofilm formation inhibitors, primary screen, PAO1 strain, BacTiter-Glo luminescence, LB-PBS (AID 1144); details: 12 h, higher = more signal
# [4] = CREB reporter modulators without forskolin, primary screen, cell-based, PC12, CRE-LacZ reporter, unstimulated (AID 1145); details: no forskolin, luminescence, 4.5 h, higher = more signal, called active from +8 up or from −8 down
# [5] = CREB reporter modulators under forskolin, primary screen, cell-based, PC12, CRE-LacZ reporter, forskolin-stimulated (AID 1146); details: luminescence, 4.5 h, higher = more signal, called active from +8 up or from −8 down;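 also: PC12 cells with 6xCRE LacZ reporter stimulated by forskolin 10 µM; beta-galactosidase reporter signal reflecting CREB driven transcription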
# [6] = target: Streptavidin (Streptomyces avidinii) (UniProt P22629); test: streptavidin binders on small-molecule microarray, primary screen, artefact control for SMM compound annotation, biophysical, 635/667 nm fluorescence (AID 1147); details: streptavidin binding, higher = more signal;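 also: signal reflects streptavidin binding to arrayed compounds as a control protein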
# Streptavidin (Streptomyces avidinii), sequence (P22629 whole entry, looked up): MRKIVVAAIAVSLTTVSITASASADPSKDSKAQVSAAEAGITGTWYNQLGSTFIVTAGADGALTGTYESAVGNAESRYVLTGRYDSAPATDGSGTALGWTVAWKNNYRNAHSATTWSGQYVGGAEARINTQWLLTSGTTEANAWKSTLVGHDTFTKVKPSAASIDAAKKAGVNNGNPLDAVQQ
# [7] = small-molecule binders of probe aInhba, primary screen, biochemical, small-molecule microarray, 635/667 nm fluorescence (AID 1148); details: higher = more signal;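 also: score merges 667nm spot fluorescence with signal-to-noise for antibody binding to printed compounds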
# Torsin-1A (Homo sapiens) [8] = target: Torsin-1A (Homo sapiens) (UniProt O14656); test: torsin A binders from cell lysate, primary screen, small-molecule microarray, wild-type, 635/667 nm (AID 1149); details: COS7 hTOR1A-WT lysate, 635 nm fluorescence, higher = more signal
# Torsin-1A (Homo sapiens), sequence (O14656 whole entry, looked up): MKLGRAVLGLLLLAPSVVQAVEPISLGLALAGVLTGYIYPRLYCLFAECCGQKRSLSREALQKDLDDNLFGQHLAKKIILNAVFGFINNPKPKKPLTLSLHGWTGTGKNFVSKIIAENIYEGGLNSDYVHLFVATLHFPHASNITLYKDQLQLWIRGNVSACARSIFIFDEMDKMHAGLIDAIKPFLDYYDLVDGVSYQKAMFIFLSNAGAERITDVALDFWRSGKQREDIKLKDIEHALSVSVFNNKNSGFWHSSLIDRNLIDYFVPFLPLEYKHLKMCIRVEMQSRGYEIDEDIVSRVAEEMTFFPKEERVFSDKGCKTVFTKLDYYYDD
# Torsin-1A (Homo sapiens) [9] = target: Torsin-1A (Homo sapiens) (UniProt O14656); test: small-molecule binders of mutant TOR1A in lysate, primary screen, cell lysate, small-molecule microarray, COS7 lysate, 635/667 nm fluorescence (AID 1150); details: COS7 hTOR1A mutant lysate, 635 nm fluorescence, higher = more signal;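 also: score pools 667 nm emission and signal to noise measuring lysate protein binding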
# [10] = test system: Sonic hedgehog protein (Shh); test: small-molecule binders of Shh protein, primary screen, biochemical, small-molecule microarray, 635/667 nm fluorescence (AID 1151); details: small-molecule microarray binding, 635 nm fluorescence; higher = more signal;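 also: Shh protein binding to compounds spotted on small-molecule microarray slides; score combines spot fluorescence intensity with signal-to-noise across triplicate slides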
SMILES,composite z-score [1],z-score [2],z-score [3],z-score [4],z-score [5],composite z-score [6],composite z-score [7],composite z-score (Torsin-1A (Homo sapiens) [8]),composite z-score (Torsin-1A (Homo sapiens) [9]),composite z-score [10]
O=C(NCC(O)CO)[C@]1(CCS(=O)(=O)c2ccccc2)N=C(c2ccc(OCCCO)cc2)O[C@@H]1c1ccccc1 (stereo not given in full),0.299,-0.084 (inactive),0.295 (inactive),0.596 (inactive),-0.0842 (inactive),1.03,-0.0567,0.499,1.48,-1.05
O=C1O[C@H](c2ccccc2)[C@H](c2ccccc2)N2[C@H]1[C@@H](C(=O)Nc1nc3ccccc3s1)[C@]1(C(=O)Nc3ccc(C#CC4=CCCCC4)cc31)[C@H]2c1ccc(OCCO)cc1,0.706,-1.3 (inactive),-0.711 (inactive),0.128 (inactive),0.205 (inactive),1.73,0.417,0.0608,0.407,0.598
NC(=O)[C@]1(Cc2ccccc2)N=C(c2ccc(OCCCO)cc2)O[C@@H]1c1ccccc1,0.0788,-2.3 (inactive),-0.783 (inactive),5.59 (inactive),1.49 (inactive),0.452,0.0872,-0.783,-0.0179,-0.955
C=CCN1C(=O)[C@]2(Cc3ccccc31)N=C(c1ccc(OCCCO)cc1)O[C@@H]2c1ccccc1,1.2,-3.54 (inactive),-0.324 (inactive),-0.146 (inactive),-0.436 (inactive),0.586,-0.0645,0.154,0.512,0.308
C=CCC(OC(C)=O)[C@@H]1[C@@H](N(Cc2ccc(-c3ccccc3)cc2)C(=O)c2ccc(C)cc2)c2cc(OCCCO)ccc2N1C(=O)c1ccc2ccccc2n1 (stereo not given in full),-0.162,-1.16 (inactive),-1.41 (inactive),5.54 (inactive),-0.523 (inactive),0.105,0.173,-0.211,0.115,0.794
C=C(COC)C(=O)CC[C@@H](OC(=O)c1ccccc1-c1ccccc1C(=O)O)c1ccc(CO)o1,1.24,-7.58 (inactive),0.164 (inactive),8.29 (active),5.1 (inactive),-0.517,-0.188,1.67,0.404,1.91
Cc1ccc(N2C(=O)c3ccccc3[C@@H](C(=O)NCC(C)C)[C@@H]2c2ccc(CO)cc2)nc1,-0.0957,-0.308 (inactive),0.504 (inactive),-0.295 (inactive),0.892 (inactive),-1.45,-0.231,-1.67,-1.47,-0.0902
[N-]=[N+]=NCc1ccccc1C[C@]1(C(=O)NCCN2CCOCC2)N=C(c2ccc(OCCCO)cc2)O[C@H]1c1ccccc1CN=[N+]=[N-],0.888,-6.14 (inactive),-1.12 (inactive),1.34 (inactive),-0.887 (inactive),0.803,0.0155,0.0892,0.938,1.45
[N-]=[N+]=NCc1ccccc1[C@H]1OC(c2ccc(OCCCO)cc2)=N[C@@]1(Cc1ccccc1)C(=O)O,0.631,-1.01 (inactive),0.564 (inactive),-1.19 (inactive),-0.609 (inactive),1.37,-0.0477,0.112,0.381,-0.22
CN(C)CCCC[C@@H]1NC(=O)[C@@H]2C[C@H](C(=O)NCCCCCCN)[C@H](c3ccc(O)cc3)N2C1=O,0.346,0.255 (inactive),-0.481 (inactive),-0.122 (inactive),0.208 (inactive),1.19,0.554,0.613,0.901,0.945
CCOC(=O)C[C@H]1[C@H](OC(=O)c2ccc(C(=O)c3ccccc3)cc2)[C@@H](NC(=O)c2ccc3ccccc3n2)c2cc(OCCCO)ccc2N1C(=O)c1ccc2ccccc2n1,0.211,0.0729 (inactive),-0.754 (inactive),2.05 (inactive),-1.22 (inactive),0.47,0.0778,0.323,0.134,-0.0692
CC1CC/C=C\[C@H]2OC34C=CCN(CCN5CCOCC5)C(=O)[C@H]3N(CCCCCO)C(=O)[C@@H]4C2C(=O)O1 (stereo not given in full),0.06,0.362 (inactive),0.658 (inactive),0.0645 (inactive),0.259 (inactive),-0.488,-0.327,-0.0591,-0.352,0.322
C=CCOC(=O)[C@@H]1[C@H]2C(=O)O[C@H](c3ccccc3)[C@H](c3ccccc3)N2[C@H](c2ccc(OCCOC(=O)[C@H]3C[C@H]4C(=O)N[C@@H](Cc5ccccc5)C(=O)N4[C@H]3c3ccc(O)cc3)cc2)[C@@]12C(=O)Nc1ccc(I)cc12,0.388,-0.409 (inactive),-0.00469 (inactive),5.82 (inactive),11.7 (active),0.593,-0.0391,0.72,0.544,1.81
[N-]=[N+]=NCc1ccccc1[C@@H]1OC(c2ccc(OCCCO)cc2)=N[C@]1(Cc1ccccc1N=[N+]=[N-])C(N)=O,0.138,-1.91 (inactive),-0.089 (inactive),-0.128 (inactive),0.15 (inactive),2.16,0.32,0.571,0.373,-0.349
CCCCCCCCCCC(O)C1C=CC2C(=O)N(c3ccccc3)C(=O)C2N1Nc1ccc([N+](=O)[O-])cc1 (stereo not given),0.207,-2.71 (inactive),-0.214 (inactive),0.285 (inactive),0.925 (inactive),0.811,-0.0059,0.0415,0.227,0.358
CN1C(=O)C2C=CC(C(O)C(C)(C)C)N(Nc3ccccc3)C2C1=O (stereo not given),0.04,1.07 (inactive),-0.101 (inactive),0.24 (inactive),0.124 (inactive),0.0034,-0.157,0.392,-0.419,-0.624
C=CCOC(=O)[C@H]1[C@@H]2C(=O)O[C@@H](c3ccccc3)[C@@H](c3ccccc3)N2[C@@H](c2ccc(OCCOC(=O)[C@@H]3C[C@@H]4C(=O)NCC(=O)N4[C@@H]3c3ccc(O)cc3)cc2)[C@]12C(=O)Nc1ccc(I)cc12,1.07,0.586 (inactive),0.183 (inactive),0.0003 (inactive),-0.53 (inactive),0.205,-0.125,1.02,1.18,2.04
Cc1ccc([C@H]2C(C(=O)O)=C[C@@H](C(C)C)N2S(=O)(=O)c2ccc(C)cc2)cc1,-0.167,0.0491 (inactive),0.633 (inactive),-0.424 (inactive),1.01 (inactive),0.946,0.0173,-0.165,0.28,-0.542
CC(C)[Si]1(C(C)C)O[C@@H](c2ccccc2)c2cc(-c3ccc(-c4ccc(Cl)c(Cl)c4)o3)nc(CCc3ccccc3)c21,-0.306,-1.03 (inactive),0.251 (inactive),0.367 (inactive),1.52 (inactive),-0.549,-0.204,-0.555,-0.181,-0.74
C=CCNC(=O)[C@H]1[C@@H]2C(=O)O[C@@H](c3ccccc3)[C@@H](c3ccccc3)N2[C@@H](c2ccc(O)cc2)[C@]12C(=O)Nc1ccc(C#Cc3ccc(OC)cc3)cc12,0.555,-3.44 (inactive),-0.182 (inactive),-0.141 (inactive),0.468 (inactive),0.252,-0.0523,0.11,0.117,0.667
[N-]=[N+]=Nc1ccccc1[C@H]1OC(c2ccc(OCCCO)cc2)=N[C@@]1(CCS(=O)(=O)c1ccccc1)C(=O)N1CCOCC1,1.48,-2.5 (inactive),0.385 (inactive),0.937 (inactive),0.28 (inactive),0.877,0.496,0.35,0.923,0.836
Cc1ccc(S[C@]2(C(=O)NCc3ccccc3)CC(=O)N(Cc3cc(C(F)(F)F)cc(C(F)(F)F)c3)[C@@H]2c2ccc(CO)cc2)cc1,-0.492,-0.0639 (inactive),0.315 (inactive),0.829 (inactive),1.21 (inactive),-0.684,-0.126,-1.3,-0.755,0.824
Cc1cc(C)c(C(O)C2C=CC3C(=O)NC(=O)C3N2Nc2ccccn2)c(C)c1 (stereo not given),-0.265,0.882 (inactive),-0.644 (inactive),-0.14 (inactive),-0.0376 (inactive),0.545,0.0599,-0.145,0.736,-0.095
CN1C(=O)C2C=CC(C(O)c3ccc(Br)cc3)N(Nc3ccccc3)C2C1=O (stereo not given),-0.323,1.06 (inactive),-0.595 (inactive),1.6 (inactive),0.127 (inactive),-0.524,-0.0523,0.24,0.828,-1.09
COCCOC(=O)N1C(=O)[C@@]2(c3cc(C#Cc4ccc(OC)cc4)ccc31)[C@H](c1ccc(OCCO)cc1)N1[C@H](c3ccccc3)[C@H](c3ccccc3)OC(=O)[C@H]1[C@@H]2C(=O)N1CCc2cc(OC)c(OC)cc2C1,0.377,-2.85 (inactive),-1.61 (inactive),-1.15 (inactive),-1.33 (inactive),0.482,-0.0736,0.37,0.454,1.85
CN(C)CCCCNC(=O)[C@@H]1C[C@@H]2C(=O)N[C@@H](CCCCN)C(=O)N2[C@@H]1c1cccc(OCCO)c1,-0.157,0.0925 (inactive),-0.703 (inactive),-0.805 (inactive),-0.325 (inactive),-0.521,0.245,-1.37,-2.02,0.985
CCCCN1CC=CC23O[C@@H]4/C=C\CCCOC(=O)C4[C@H]2C(=O)N(C(C)CO)[C@@H]3C1=O (stereo not given in full),-0.286,0.33 (inactive),-1.35 (inactive),-0.907 (inactive),-0.679 (inactive),-0.559,-0.05,-0.534,-0.804,0.732
CCCC[C@H]1C[C@@H]1[C@@H]1N(P(=O)(c2ccccc2)c2ccccc2)[C@](CO)(c2ccccc2)CC12CC2,0.326,-3.16 (inactive),0.76 (inactive),-0.561 (inactive),-1.24 (inactive),1.15,0.0403,-0.57,0.515,-1.36
